Assay results taken from PubChem BioAssay.
Activity calls are given as the source filed them.

Legend:
[1] = system: PRMT1 (protein arginine N-methyltransferase 1); assay: small molecules binding arginine methyltransferase PRMT1 – biochemical, small-molecule microarray, 635 nm fluorescence, primary screen (AID 1088); details: higher = more signal;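 further: binding of Prmt1 protein to compounds spotted on small-molecule microarray slides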
[2] = growth effects on S. cerevisiae YJM789 – YJM789 clinical isolate, OD600, 24 h, basal, primary screen (AID 1089); details: higher = more signal, called active from +8 up or from −8 down;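 further: growth of clinical yeast isolate S. cerevisiae YJM 789 seeded 1000 cells per well; test concentration not given here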
[3] = S. pombe growth modifiers, basal conditions – strain 972, OD600, 24 h, no modulator, primary screen (AID 1090);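 further: basal condition with compound alone and no growth modifier present; test concentration not given here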; details: S. pombe 972 growth, higher = more signal, called active from +8 up or from −8 down
[4] = budding yeast growth modifiers under rapamycin – strain BY4716, OD600, 96 h, primary screen (AID 1091); further: test concentration not given here; details: S. cerevisiae BY4716 + rapamycin, higher = more signal, called active from +8 up or from −8 down
[5] = target: Torsin-1A-interacting protein 2 (Homo sapiens) (UniProt Q8NFQ8); assay: small molecules binding lysate-expressed LULL1 – cell lysate, human LULL1 lysate, 635/667 nm fluorescence, primary screen (AID 1092); details: small-molecule microarray, hLULL1 lysate binding, 635 nm fluorescence; higher = more signal;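 further: probe is lysate of COS7 cells overexpressing human LULL1; score merges per-feature 667 nm fluorescence with signal-to-noise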
Torsin-1A-interacting protein 2 (Homo sapiens), sequence (Q8NFQ8 whole entry, looked up): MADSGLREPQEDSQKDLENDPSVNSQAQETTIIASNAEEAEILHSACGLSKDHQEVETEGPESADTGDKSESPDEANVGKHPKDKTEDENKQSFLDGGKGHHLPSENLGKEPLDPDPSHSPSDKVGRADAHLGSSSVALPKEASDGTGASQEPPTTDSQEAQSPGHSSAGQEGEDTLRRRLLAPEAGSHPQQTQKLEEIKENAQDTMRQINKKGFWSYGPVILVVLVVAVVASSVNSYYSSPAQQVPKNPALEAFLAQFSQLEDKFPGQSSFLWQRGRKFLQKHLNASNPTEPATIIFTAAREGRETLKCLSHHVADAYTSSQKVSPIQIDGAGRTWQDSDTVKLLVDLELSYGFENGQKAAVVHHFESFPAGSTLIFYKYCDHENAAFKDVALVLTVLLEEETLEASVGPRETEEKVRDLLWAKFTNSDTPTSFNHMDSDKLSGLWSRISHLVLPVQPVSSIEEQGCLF

[6] = optical density change of DRC41 E. coli – strain DRC41, OD650, 24 h, E. coli filamentation project, primary screen (AID 1093);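 further: MC1000 strain lacking acrAB efflux and sulA so SOS filamentation is blocked; test concentration not given here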; details: E. coli DRC41 growth, higher = more signal, called active from +8 up or from −8 down
[7] = probe aLefty2 binding to arrayed compounds – biochemical, biotinylated probe, 635/667 nm fluorescence, primary screen (AID 1094); details: small-molecule microarray, higher = more signal;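 further: score merges spot fluorescence near 667 nm with spot signal-to-noise ratio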
[8] = system: Noggin (protein binding on small-molecule microarray); assay: small molecules binding Noggin protein – biochemical, 635/667 nm fluorescence, primary screen (AID 1095); details: 635 nm fluorescence, higher = more signal;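 further: score merges 667 nm feature fluorescence with signal to noise over triplicate slides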
[9] = target: Neurogenic locus notch homolog protein 3 (Homo sapiens) (UniProt Q9UM47); assay: small molecules binding NOTCH3 protein – biochemical, 635/667 nm fluorescence, primary screen (AID 1096); details: small-molecule microarray, 635 nm fluorescence, higher = more signal
Neurogenic locus notch homolog protein 3 (Homo sapiens), sequence (Q9UM47 whole entry, looked up): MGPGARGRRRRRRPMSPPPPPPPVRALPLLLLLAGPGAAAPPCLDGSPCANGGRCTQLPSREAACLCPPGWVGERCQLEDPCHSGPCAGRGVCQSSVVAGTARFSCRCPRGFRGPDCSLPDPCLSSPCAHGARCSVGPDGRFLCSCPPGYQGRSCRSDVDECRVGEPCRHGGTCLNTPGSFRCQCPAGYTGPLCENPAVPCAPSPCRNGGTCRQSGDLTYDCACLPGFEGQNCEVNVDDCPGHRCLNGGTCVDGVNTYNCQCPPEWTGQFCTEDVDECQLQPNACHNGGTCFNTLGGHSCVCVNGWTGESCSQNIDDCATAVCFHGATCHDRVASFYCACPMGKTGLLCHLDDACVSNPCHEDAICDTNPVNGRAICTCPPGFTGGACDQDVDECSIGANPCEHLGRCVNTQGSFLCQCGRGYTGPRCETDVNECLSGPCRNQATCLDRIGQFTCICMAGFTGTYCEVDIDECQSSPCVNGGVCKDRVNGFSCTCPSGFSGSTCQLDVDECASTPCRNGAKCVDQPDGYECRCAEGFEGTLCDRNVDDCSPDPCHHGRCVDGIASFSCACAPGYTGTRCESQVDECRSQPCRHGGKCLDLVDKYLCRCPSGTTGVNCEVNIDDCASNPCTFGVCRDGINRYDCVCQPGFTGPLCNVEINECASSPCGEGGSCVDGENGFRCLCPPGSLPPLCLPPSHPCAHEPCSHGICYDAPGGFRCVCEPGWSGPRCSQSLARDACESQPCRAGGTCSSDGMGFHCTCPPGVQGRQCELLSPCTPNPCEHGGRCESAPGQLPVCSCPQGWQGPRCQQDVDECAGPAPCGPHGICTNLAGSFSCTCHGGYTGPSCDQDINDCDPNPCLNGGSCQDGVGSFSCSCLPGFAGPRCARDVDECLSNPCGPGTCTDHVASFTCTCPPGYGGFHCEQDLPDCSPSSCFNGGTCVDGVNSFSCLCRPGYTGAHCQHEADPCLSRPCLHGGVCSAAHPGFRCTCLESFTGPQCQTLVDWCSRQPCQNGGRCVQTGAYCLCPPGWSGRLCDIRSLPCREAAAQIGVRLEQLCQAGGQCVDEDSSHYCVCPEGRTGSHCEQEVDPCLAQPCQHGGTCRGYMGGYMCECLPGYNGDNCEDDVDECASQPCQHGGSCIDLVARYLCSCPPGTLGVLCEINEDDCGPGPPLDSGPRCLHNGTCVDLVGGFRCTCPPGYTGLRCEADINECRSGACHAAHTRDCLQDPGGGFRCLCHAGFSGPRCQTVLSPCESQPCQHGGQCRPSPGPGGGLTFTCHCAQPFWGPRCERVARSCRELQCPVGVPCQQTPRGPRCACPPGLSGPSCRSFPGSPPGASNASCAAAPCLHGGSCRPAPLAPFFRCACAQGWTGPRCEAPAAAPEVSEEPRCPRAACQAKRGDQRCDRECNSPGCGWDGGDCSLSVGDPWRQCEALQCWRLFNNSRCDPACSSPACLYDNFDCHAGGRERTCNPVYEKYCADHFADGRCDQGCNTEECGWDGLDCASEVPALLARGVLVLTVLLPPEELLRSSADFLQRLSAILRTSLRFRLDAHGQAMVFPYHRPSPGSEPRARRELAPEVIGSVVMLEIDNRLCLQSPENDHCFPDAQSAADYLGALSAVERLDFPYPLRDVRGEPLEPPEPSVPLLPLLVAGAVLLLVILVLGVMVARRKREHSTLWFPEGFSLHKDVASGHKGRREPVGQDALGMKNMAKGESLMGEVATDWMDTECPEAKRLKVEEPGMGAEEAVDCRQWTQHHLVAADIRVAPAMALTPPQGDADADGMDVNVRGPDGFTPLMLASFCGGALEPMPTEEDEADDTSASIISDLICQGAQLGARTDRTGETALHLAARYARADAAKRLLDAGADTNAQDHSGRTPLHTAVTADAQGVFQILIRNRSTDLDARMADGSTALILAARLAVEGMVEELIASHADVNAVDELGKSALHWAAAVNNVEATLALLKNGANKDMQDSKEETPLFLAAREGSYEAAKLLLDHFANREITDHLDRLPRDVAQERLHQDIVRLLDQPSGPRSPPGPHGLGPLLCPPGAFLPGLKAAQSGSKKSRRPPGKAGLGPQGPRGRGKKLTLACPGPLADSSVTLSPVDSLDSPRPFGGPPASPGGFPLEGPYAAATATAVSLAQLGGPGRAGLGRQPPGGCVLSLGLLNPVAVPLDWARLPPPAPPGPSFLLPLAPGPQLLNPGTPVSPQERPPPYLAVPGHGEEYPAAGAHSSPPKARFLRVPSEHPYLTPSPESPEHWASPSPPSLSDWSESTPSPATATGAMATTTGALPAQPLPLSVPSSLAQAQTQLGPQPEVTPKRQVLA

[10] = probe aEGFR binding to arrayed compounds – biochemical, biotinylated probe, 635/667 nm fluorescence, primary screen (AID 1097); details: small-molecule microarray, higher = more signal;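 further: probe is a biotinylated anti-EGFR antibody binding compounds printed on slides; score combines fluorescence near 667 nm and signal to noise of each spot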

| Structure (SMILES) | composite z-score [1] | z-score [2] | z-score [3] | z-score [4] | composite z-score [5] | z-score [6] | composite z-score [7] | composite z-score [8] | composite z-score [9] | composite z-score [10] |
| --- | --- | --- | --- | --- | --- | --- | --- | --- | --- | --- |
| COCCOC(=O)N1C(=O)[C@@]2(c3cc(C#CC4=CCCCC4)ccc31)[C@H](C(=O)NC[C@H](O)c1ccccc1)[C@H]1C(=O)O[C@H](c3ccccc3)[C@H](c3ccccc3)N1[C@@H]2c1ccc(OCCO)cc1 | 1.54 | 2.15 (inactive) | 1.44 (inactive) | 4.41 (inactive) | 2.41 | -0.662 (inactive) | -0.003 | 1.85 | 1.13 | -0.144 |
| CC(C)CNC(=O)[C@@]1(C)c2ccccc2C(=O)N(Cc2ccc(OC(F)(F)F)cc2)[C@H]1c1ccc(CO)cc1 | -0.379 | -0.545 (inactive) | -0.808 (inactive) | -0.53 (inactive) | 0.932 | 1.52 (inactive) | 0.117 | -1.13 | -1.27 | -0.112 |
| COC(=O)[C@H]1[C@@H]2COc3ccccc3[C@H]2N[C@H]1C(=O)OC | 0.213 | -0.501 (inactive) | -8.98 (active) | 0.265 (inactive) | 0.584 | 0.694 (inactive) | 0.0111 | 0.208 | 0.422 | -0.152 |
| CO[C@H]1O[C@H](CO)[C@@H](OC(=O)Nc2ccc3c(c2)OCO3)[C@H](OC(=O)Nc2ccccc2)[C@@H]1OC(=O)Nc1ccccc1 | 1.55 | 0.738 (inactive) | 0.51 (inactive) | 4.42 (inactive) | 3.33 | -1.17 (inactive) | -0.0798 | 1.02 | 0.915 | -0.144 |
| CC(C)[Si]1(C(C)C)O[C@@H](c2ccccc2)c2cc(C3CC3)nc(-c3ccc(Oc4ccccc4)cc3)c21 | -0.63 | 0.995 (inactive) | -0.808 (inactive) | 1.21 (inactive) | 0.369 | 1.94 (inactive) | -0.142 | -0.101 | -1.22 | -0.169 |
| COC(=O)c1ccc(C#CC(NP(=O)(c2ccccc2)c2ccccc2)c2ccccc2)cc1 (stereo not given) | -0.362 | -0.664 (inactive) | -11.5 (active) | 1.25 (inactive) | 3.14 | 0.0037 (inactive) | 0.594 | -0.0434 | 1.05 | 0.093 |
| O=C1O[C@H](c2ccccc2)[C@H](c2ccccc2)N2[C@H]1[C@@H](C(=O)Nc1nc3ccccc3s1)[C@]1(C(=O)Nc3ccc(C#CC4(O)CCCCCC4)cc31)[C@H]2c1ccc(O)cc1 | 1.54 | -0.0416 (inactive) | -0.265 (inactive) | 0.439 (inactive) | 3.08 | -0.616 (inactive) | 0.11 | 1.59 | 1.09 | -0.0214 |
| CO[C@H]1COC(=O)[C@H](CCSC)NC(=O)CC=C[C@@H](C)COC(=O)[C@@H](OCc2ccccc2)C=C[C@@H]1C | 1.13 | 0.891 (inactive) | 0.353 (inactive) | 0.97 (inactive) | -0.84 | 0.109 (inactive) | -0.222 | 1.93 | 0.13 | -0.0131 |
| C=C(C)[C@@H]1CC=C(C(O)C2C=CC3C(=O)NC(=O)C3N2Nc2ccccn2)CC1 (stereo not given in full) | 1.55 | 0.0118 (inactive) | 0.514 (inactive) | -0.285 (inactive) | 2.76 | -0.953 (inactive) | 0.607 | 1.9 | 1.02 | 0.641 |
| C[C@H]1COC(=O)[C@H](Cc2ccccc2)NC(=O)[C@@H](C)COC(=O)[C@H](Cc2ccccc2)NC1=O | 1.57 | -0.743 (inactive) | -1.27 (inactive) | -0.278 (inactive) | 1.92 | -0.208 (inactive) | -0.243 | 0.996 | 1.13 | -0.0781 |
| CO[C@H]1COC(=O)[C@@H](C)COC(=O)[C@H](Cc2ccccc2)NC(=O)CC=C[C@H]1C | 0.525 | -0.662 (inactive) | -1.25 (inactive) | -0.544 (inactive) | -0.274 | 0.331 (inactive) | -0.302 | 1.26 | 0.722 | -0.188 |
| O=C1OCC=C[C@H]2OC34C=CCN(Cc5ccccc5)C(=O)[C@H]3N(CCCCCO)C(=O)[C@@H]4[C@@H]12 (stereo not given in full) | -0.702 | -0.524 (inactive) | -1.06 (inactive) | -0.368 (inactive) | 1.06 | 2.33 (inactive) | 0.0282 | -1.5 | -0.911 | -0.358 |
| CCN1C(C)=C(C(=O)OC)[C@@H](c2ccccc2)N2C(=O)[C@@]3(C(=O)OC)O[C@@]12[C@@H]1C(=O)CCC[C@@H]13 | 1.12 | 0.352 (inactive) | -1.06 (inactive) | 1.8 (inactive) | -0.323 | 0.0465 (inactive) | -0.243 | 1.57 | 0.135 | 0.0173 |
| COc1ccc([Si](C)(C)[C@H]2[C@H](CC(=O)N3Cc4ccccc4C[C@H]3CO)O[C@@]3(C(=O)N(Cc4cccc(N5CCOC5=O)c4)c4ccccc43)[C@@H]2C)cc1 | 1.34 | -0.541 (inactive) | 0.319 (inactive) | 0.18 (inactive) | 0.662 | 1.4 (inactive) | 0.0939 | 1.22 | 0.932 | -0.0169 |
